Results filed as inconclusive are left out. Calls of active or inactive are those of the source. Rule for the calls, unless noted: active = hit-call score of the fitted dose curve at least 0.9, where 1 is the maximum; inactive = score below 0.9.
Assays:
[1] = target: Paired box protein Pax-6 (Homo sapiens) (UniProt P26367); assay: ATG_Pax6_CIS: Attagene CIS-FACTORIAL HepG2 Assay for human Paired Box 6 (PAX6) (AID 2282956); conditions: HepG2 CIS-FACTORIAL PAX6 reporter transcription, RNA readout; actives raise or lower the signal
Summary of the method: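 Fluorescent RT-PCR products separated by capillary electrophoresis report PAX6-linked promoter mRNA in HepG2 cells 24 h post-dose. Curves fitted bidirectionally, DMSO as negative control.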

[2] = ATG_PXRE_CIS: Attagene CIS-FACTORIAL HepG2 Assay for human Pregnane X Receptor Element (PXRE) (AID 2282957); conditions: HepG2 Attagene CIS-FACTORIAL PXRE reporter, mRNA; actives raise or lower the signal
Summary of the method: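 Reporter transcripts under endogenous PXR-responsive cis-regulation quantified from total RNA of transfected HepG2 cells 24 h post-dosing, via RT-PCR with fluorescent primer extension and capillary electrophoresis. Gain or loss of signal fitted against DMSO baseline.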

[3] = ATG_PPRE_CIS: Attagene CIS-FACTORIAL HepG2 Assay for human Peroxisome Proliferator-activated Response Element (PPRE) (AID 2282958); conditions: HepG2 PPRE cis-element reporter, Attagene transcription factor profiling; actives raise or lower the signal
Summary of the method: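 After human HepG2 hepatoma cells were transiently transfected with cis-promoter reporter constructs, they were exposed to test chemicals for 24 hours. Reporter RNA was then reverse-transcribed, PCR-amplified, FAM-labeled, HpaI-digested and quantified by capillary electrophoresis.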

[4] = ATG_RORE_CIS: Attagene CIS-FACTORIAL HepG2 Assay for human RAR-related Orphan Receptor Element (RORE) (AID 2282959); conditions: HepG2 Attagene cis-factorial RORE reporter, mRNA; actives raise or lower the signal
Summary of the method: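 Measured here: transcript induction of a cis-regulated reporter in HepG2 cells transiently transfected via FuGene 6. After 24 h, RNA was processed by RT-PCR and fluorescent capillary electrophoresis; DMSO defined baseline activity.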

[5] = ATG_Sox_CIS: Attagene CIS-FACTORIAL HepG2 Assay for human SRY-box transcription factor (SOX) (AID 2282960); conditions: HepG2 Attagene cis-factorial SOX reporter, mRNA; actives raise or lower the signal
Summary of the method: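 Using transiently transfected HepG2 cells, reporter transcription driven by cis elements was assessed 24 h after dosing. Signal was fluorescence of capillary-separated RT-PCR products, with DMSO defining baseline activity.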

[6] = target: Transcription factor Sp1 (Homo sapiens) (UniProt P08047); assay: ATG_Sp1_CIS: Attagene CIS-FACTORIAL HepG2 Assay for human Specificity Protein 1 (Sp1) (AID 2282961); conditions: HepG2 Sp1 cis-reporter transcription, actives raise or lower the signal
Summary of the method: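 After transient transfection of HepG2 cells with cis-promoter reporter units and 24 h chemical treatment, reporter transcripts were quantified by RT-PCR and capillary electrophoresis fluorescence. Gain- and loss-of-signal fitted against DMSO.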

[7] = ATG_SREBP_CIS: Attagene CIS-FACTORIAL HepG2 Assay for human Sterol Regulatory Element Binding (SREBP) (AID 2282962); conditions: HepG2 Attagene cis-factorial SREBP reporter, mRNA; actives raise or lower the signal
Summary of the method: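 Endogenous factor activity is measured in HepG2 through multiplexed reporter units under cis-element control. Following a 24 h incubation, reporter transcripts are reverse-transcribed, PCR-amplified and sized by capillary electrophoresis; activity is fitted in both directions relative to DMSO.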

[8] = target: Signal transducer and activator of transcription 3 (Homo sapiens) (UniProt P40763); assay: ATG_STAT3_CIS: Attagene CIS-FACTORIAL HepG2 Assay for human Signal Transducer and Activator of Transcription 3 (STAT3) (AID 2282963); conditions: HepG2, Attagene cis-factorial STAT3 reporter transcription; actives raise or lower the signal
Summary of the method: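 Readout is reporter transcript quantified by RT-PCR and capillary electrophoresis, with 6-FAM primer extension and HpaI digestion. Total RNA is taken 24 h after dosing transiently transfected HepG2 carrying cis-regulated reporter units. Bidirectional fit against DMSO.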

[9] = ATG_TA_CIS: Attagene CIS-FACTORIAL HepG2 Assay for human TA Basal Promoter (AID 2282964); conditions: HepG2 Attagene CIS-factorial TA basal promoter reporter; actives raise or lower the signal
Summary of the method: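 Multiplexed mRNA reporter assay, HepG2, 24 h. Reporter cDNA amplified, 6-FAM primer-extended, HpaI-cut, CE-sized; DMSO = negative control and baseline.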

[10] = ATG_TCF_b_cat_CIS: Attagene CIS-FACTORIAL HepG2 Assay for human T-Cell-Factor with beta-catenin (TCF/b-cat) (AID 2282965); conditions: HepG2 TCF/beta-catenin cis-reporter transcription, actives raise or lower the signal
Summary of the method: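 Endogenous TCF/LEF activity read as reporter transcript level via RT-PCR and capillary electrophoresis fluorescence in transfected HepG2, 24 h exposure; gain or loss of signal fitted against DMSO controls.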

[11] = ATG_TAL_CIS: Attagene CIS-FACTORIAL HepG2 Assay for human TAL Basal Promoter (AID 2282966); conditions: HepG2 Attagene cis-factorial TAL promoter reporter; actives raise or lower the signal;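 note: background control endpoint measuring basal TAL promoter reporter mRNA not a specific factor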
Summary of the method: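 Background-control endpoint: basal TAL promoter reporter transcripts in transiently transfected HepG2, measured 24 h after dosing. Read-out by RT-PCR with fluorescent primer extension and capillary electrophoresis; gain or loss of signal fitted relative to DMSO.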

[12] = ATG_TGFb_CIS: Attagene CIS-FACTORIAL HepG2 Assay for human Transforming Growth Factor (TGF) (AID 2282967); conditions: HepG2 Attagene CIS TGFb reporter, mRNA transcription; actives raise or lower the signal
Summary of the method: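 Transcript-level reporter readout: HepG2 transfectants, 24 h exposure, RNA to cDNA, reporter-specific PCR, fluorescent primer extension, capillary sizing against ROX standards. Gain- or loss-of-signal relative to DMSO.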

[13] = ATG_VDRE_CIS: Attagene CIS-FACTORIAL HepG2 Assay for human Vitamin D Receptor Element (VDRE) (AID 2282968); conditions: HepG2 VDRE cis-reporter transcription, actives raise or lower the signal
Summary of the method: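 Readout is VDRE-driven reporter mRNA reflecting endogenous factor activity in human HepG2 cells, sampled 24 h post-dose. Quantification used labelled RT-PCR products separated by capillary electrophoresis; bidirectional analysis relative to DMSO.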

[14] = target: Steroid hormone receptor ERR1 (Homo sapiens) (UniProt P11474); assay: ATG_ERRa_TRANS: Attagene TRANS-FACTORIAL HepG2 Assay for human Estrogen-Related Receptor alpha (ERRa) (AID 2282971; active = hit-call score of the fitted dose curve at least 0.9, where 1 is the maximum); conditions: HepG2 Attagene TRANS reporter, ERRa transactivation
Summary of the method: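 Reporter transcripts from ERRa-Gal4 chimera activity measured in transiently transfected human HepG2 cells 24 hours after dosing, using RT-PCR with 6-FAM primer extension, HpaI digestion and capillary electrophoresis; DMSO is baseline.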

[15] = target: X-box-binding protein 1 (Homo sapiens) (UniProt P17861); assay: ATG_Xbp1_CIS: Attagene CIS-FACTORIAL HepG2 Assay for human X-box Binding Protein 1 (XBP1) (AID 2282972); conditions: HepG2 XBP1 cis-element reporter, Attagene multiplex; actives raise or lower the signal
Summary of the method: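 Multiplexed cis-reporter readout in transfected HepG2 liver cells. Exposure lasted 24 hours. Activity in either direction was fitted against DMSO as negative control and baseline.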

[16] = ATG_M_19_TRANS: Attagene TRANS-FACTORIAL HepG2 Assay for M19 Transcription Factor (Internal Marker) (AID 2282974; active = hit-call score of the fitted dose curve at least 0.9, where 1 is the maximum); conditions: HepG2 Attagene TRANS-FACTORIAL M19 internal marker reporter
Summary of the method: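 Gain-of-signal in reporter mRNA, relative to DMSO, was scored from capillary electrophoresis fluorescence. HepG2 cells carried transiently transfected multiple reporter transcription units and were incubated with test chemicals for 24 h.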

[17] = target: Estrogen receptor (Homo sapiens) (UniProt P03372); assay: ATG_ERa_TRANS: Attagene TRANS-FACTORIAL HepG2 Assay for human Estrogen Receptor alpha (ERa) (AID 2282970; active = hit-call score of the fitted dose curve at least 0.9, where 1 is the maximum); conditions: HepG2 Attagene TRANS ERa GAL4 reporter, mRNA
Summary of the method: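 Reporter transcripts were measured 24 h after dosing by RT-PCR with fluorescent primer extension and capillary electrophoresis. The system is transiently transfected HepG2 expressing exogenous NR-Gal4 chimeras driving GAL4-UAS reporters; DMSO is the baseline.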

[18] = ATG_GAL4_TRANS: Attagene TRANS-FACTORIAL HepG2 Assay for GAL4 (Internal Marker) (AID 2282976; active = hit-call score of the fitted dose curve at least 0.9, where 1 is the maximum); conditions: HepG2 Attagene TRANS GAL4 internal marker reporter
Summary of the method: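 In transfected human HepG2 liver cells dosed 24 h, GAL4 reporter mRNA serves as a baseline marker. Detection by RT-PCR with fluorescent capillary electrophoresis, activity fitted upward relative to DMSO.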

Measured: AC50

Chain of Signal transducer and activator of transcription 3 (Homo sapiens) (P40763 whole entry, looked up): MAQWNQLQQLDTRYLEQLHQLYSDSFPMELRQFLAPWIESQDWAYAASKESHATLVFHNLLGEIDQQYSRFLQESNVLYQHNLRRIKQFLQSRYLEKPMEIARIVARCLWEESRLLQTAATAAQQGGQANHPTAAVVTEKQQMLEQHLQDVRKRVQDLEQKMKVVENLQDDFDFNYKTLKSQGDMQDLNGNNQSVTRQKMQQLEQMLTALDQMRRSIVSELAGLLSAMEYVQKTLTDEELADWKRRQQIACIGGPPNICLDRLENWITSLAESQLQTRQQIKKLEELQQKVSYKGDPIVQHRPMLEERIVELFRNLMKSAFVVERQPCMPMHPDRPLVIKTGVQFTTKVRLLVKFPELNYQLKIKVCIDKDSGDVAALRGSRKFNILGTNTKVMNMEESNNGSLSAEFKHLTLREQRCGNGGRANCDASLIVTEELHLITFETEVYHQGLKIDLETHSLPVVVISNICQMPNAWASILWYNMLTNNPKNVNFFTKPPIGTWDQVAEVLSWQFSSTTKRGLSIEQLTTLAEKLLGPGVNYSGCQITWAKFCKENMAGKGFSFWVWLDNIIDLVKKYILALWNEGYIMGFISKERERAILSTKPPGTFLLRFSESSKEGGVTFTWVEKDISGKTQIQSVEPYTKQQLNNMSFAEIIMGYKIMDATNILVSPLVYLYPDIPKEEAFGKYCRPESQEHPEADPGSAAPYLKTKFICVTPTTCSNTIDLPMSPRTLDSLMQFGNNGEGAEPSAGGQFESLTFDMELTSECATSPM
Chain of X-box-binding protein 1 (Homo sapiens) (P17861 whole entry, looked up): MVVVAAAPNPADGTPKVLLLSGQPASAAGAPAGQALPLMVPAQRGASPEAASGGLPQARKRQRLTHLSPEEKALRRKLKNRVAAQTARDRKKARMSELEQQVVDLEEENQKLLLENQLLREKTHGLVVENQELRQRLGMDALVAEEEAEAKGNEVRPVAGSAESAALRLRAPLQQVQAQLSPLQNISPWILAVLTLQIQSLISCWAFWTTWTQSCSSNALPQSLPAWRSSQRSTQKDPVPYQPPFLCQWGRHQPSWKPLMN
Chain of Transcription factor Sp1 (Homo sapiens) (P08047 whole entry, looked up): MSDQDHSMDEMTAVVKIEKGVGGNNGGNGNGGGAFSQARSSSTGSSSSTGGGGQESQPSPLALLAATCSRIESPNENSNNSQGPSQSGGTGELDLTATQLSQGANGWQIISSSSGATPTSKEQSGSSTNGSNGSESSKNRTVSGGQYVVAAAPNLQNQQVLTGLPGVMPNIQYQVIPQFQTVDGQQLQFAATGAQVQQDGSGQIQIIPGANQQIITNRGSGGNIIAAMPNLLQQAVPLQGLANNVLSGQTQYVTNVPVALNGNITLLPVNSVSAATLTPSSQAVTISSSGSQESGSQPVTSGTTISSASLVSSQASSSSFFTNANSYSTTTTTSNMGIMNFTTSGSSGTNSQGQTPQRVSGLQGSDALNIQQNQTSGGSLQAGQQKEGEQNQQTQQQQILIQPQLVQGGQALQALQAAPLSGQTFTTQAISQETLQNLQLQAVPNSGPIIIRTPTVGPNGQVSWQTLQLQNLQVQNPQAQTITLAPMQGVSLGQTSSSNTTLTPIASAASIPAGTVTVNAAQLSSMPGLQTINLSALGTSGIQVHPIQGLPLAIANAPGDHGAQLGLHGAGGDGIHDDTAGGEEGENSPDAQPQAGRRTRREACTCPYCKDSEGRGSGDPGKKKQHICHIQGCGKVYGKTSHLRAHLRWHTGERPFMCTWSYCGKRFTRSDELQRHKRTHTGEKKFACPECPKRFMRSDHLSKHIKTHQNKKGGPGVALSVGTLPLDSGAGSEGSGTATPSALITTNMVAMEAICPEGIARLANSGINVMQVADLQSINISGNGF
Chain of Estrogen receptor (Homo sapiens) (P03372 whole entry, looked up, the tested form may be a part): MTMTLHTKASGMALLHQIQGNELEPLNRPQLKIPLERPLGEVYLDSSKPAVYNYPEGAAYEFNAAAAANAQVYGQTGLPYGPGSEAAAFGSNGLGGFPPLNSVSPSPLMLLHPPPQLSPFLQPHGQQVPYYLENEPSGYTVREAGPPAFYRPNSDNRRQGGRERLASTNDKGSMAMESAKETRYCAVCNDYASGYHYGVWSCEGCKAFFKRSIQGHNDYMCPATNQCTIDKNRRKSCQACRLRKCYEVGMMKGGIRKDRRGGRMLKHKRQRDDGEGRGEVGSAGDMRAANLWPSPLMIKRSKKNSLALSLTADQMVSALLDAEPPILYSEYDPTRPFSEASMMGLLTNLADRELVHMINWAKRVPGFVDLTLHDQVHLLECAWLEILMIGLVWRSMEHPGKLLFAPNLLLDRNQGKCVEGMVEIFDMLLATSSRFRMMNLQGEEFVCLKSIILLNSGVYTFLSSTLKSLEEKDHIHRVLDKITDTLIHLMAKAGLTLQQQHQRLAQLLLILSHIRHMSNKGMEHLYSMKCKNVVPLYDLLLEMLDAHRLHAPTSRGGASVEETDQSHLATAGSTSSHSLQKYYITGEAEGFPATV
Chain of Paired box protein Pax-6 (Homo sapiens) (P26367 whole entry, looked up): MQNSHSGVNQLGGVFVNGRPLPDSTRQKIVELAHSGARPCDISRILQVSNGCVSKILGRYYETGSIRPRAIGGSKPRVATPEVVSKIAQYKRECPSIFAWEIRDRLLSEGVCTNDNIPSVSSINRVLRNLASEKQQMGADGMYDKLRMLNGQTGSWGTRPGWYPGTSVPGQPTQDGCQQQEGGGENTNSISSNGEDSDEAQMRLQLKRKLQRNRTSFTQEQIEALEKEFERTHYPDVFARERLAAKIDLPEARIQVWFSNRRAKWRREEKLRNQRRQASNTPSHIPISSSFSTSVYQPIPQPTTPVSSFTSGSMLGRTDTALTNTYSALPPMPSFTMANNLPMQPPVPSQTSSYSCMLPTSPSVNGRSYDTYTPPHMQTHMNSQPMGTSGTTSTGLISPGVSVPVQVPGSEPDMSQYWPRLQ
Chain of Steroid hormone receptor ERR1 (Homo sapiens) (P11474 whole entry, looked up, the tested form may be a part): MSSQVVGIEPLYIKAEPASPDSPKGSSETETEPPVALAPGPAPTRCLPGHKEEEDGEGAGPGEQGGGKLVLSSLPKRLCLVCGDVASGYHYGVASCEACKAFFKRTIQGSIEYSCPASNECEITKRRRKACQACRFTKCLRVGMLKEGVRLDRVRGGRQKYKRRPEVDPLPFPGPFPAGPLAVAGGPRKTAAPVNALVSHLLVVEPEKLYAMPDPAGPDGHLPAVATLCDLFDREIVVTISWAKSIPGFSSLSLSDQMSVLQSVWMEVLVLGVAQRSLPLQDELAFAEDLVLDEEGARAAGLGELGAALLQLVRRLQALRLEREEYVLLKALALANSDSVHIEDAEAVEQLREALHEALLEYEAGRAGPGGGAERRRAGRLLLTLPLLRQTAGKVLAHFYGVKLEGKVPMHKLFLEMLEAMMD

CC1=CP(=O)(c2ccccc2)CC1 (stereo unspecified)
active: [2] 27.6 µM
not listed: [17] | [18]
inactive: all other assays above

O=C1CCCCC1C1CCCCC1 (stereo unspecified)
active: [2] 27.3 µM
not listed: [8] | [14]
inactive: all other assays above

CC(C)[N+](C)(CCOC(=O)C1c2ccccc2Oc2ccccc21)C(C)C
active: [3] 42.7 µM
not listed: [7] | [14]
inactive: all other assays above

C=CCCCCCCCCO
active: [2] 51.6 µM
not listed: [4] | [14] | [16]
inactive: all other assays above

CC(=O)OC1CCCCC1
not listed: [7] | [16] | [17]
inactive: all other assays above

CC(C)(C)C1CCC(=O)CC1
active: [9] 152 µM
not listed: [6]
inactive: all other assays above

CCOB(OCC)OCC
not listed: [14] | [17] | [18]
inactive: all other assays above

CCCCCCCCCCCC(=O)N(C)CC(=O)O
active: [3] 8.09 µM | [4] 19.6 µM
not listed: [14] | [16]
inactive: all other assays above

Reference: PubChem BioAssay (EPA / NIEHS)
